Assay [1] is described as follows: binders of probe aFSTL3 on microarray, primary screen, stem cell growth factor project, biochemical, small-molecule microarray, fluorescence 635/667 (AID 1064).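 Note: measures binding of the biotinylated anti-FSTL3 antibody to printed compounds.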 The conditions noted are these: higher = more signal.
The nature of assay [2]: binders from COS7 lysate, DM2A8 probe, primary screen, torsin A project, cell lysate, small-molecule microarray, fluorescence 635/667 (AID 1065). Particulars: higher = more signal, COS7 lysate expressing mutant human TOR1A.
The nature of assay [3]: binders of probe aFGF2 on microarray, primary screen, stem cell growth factor project, biochemical, small-molecule microarray, fluorescence 635/667 (AID 1067).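 Note: measures binding of biotinylated aFGF2 protein to printed compounds on slides; z-score merges feature fluorescence and signal-to-noise across triplicate slides.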 Particulars: higher = more signal.
The nature of assay [4]: binders of probe aFGF10 on microarray, primary screen, stem cell growth factor project, biochemical, small-molecule microarray, fluorescence 635/667 (AID 1071).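 Note: score merges 667 nm spot intensity and signal to noise from triplicate slides.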 The conditions noted are these: higher = more signal.
For assay [5], the target named is Neurogenic locus notch homolog protein 2 (Homo sapiens) (UniProt Q04721). As to the kind of experiment: Notch2 binders on small-molecule microarrays, primary screen, biochemical, small-molecule microarray, 635 nm fluorescence, stem cell growth factors (AID 1073). The conditions noted are these: Notch2 binding, higher = more signal.
For assay [6], the target named is Pro-neuregulin-1, membrane-bound isoform (Homo sapiens) (UniProt Q02297). In words: NRG1 binders on small-molecule microarrays, primary screen, psychiatric disease protein project, biochemical, small-molecule microarray, fluorescence 635/667 (AID 1075).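 Note: score combines 667 nm spot fluorescence with signal to noise.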 The conditions noted are these: NRG1 binding, 635 nm fluorescence, higher = more signal.
Pro-neuregulin-1, membrane-bound isoform (Homo sapiens), sequence (Q02297 whole entry, looked up, the tested form may be a part, canonical isoform): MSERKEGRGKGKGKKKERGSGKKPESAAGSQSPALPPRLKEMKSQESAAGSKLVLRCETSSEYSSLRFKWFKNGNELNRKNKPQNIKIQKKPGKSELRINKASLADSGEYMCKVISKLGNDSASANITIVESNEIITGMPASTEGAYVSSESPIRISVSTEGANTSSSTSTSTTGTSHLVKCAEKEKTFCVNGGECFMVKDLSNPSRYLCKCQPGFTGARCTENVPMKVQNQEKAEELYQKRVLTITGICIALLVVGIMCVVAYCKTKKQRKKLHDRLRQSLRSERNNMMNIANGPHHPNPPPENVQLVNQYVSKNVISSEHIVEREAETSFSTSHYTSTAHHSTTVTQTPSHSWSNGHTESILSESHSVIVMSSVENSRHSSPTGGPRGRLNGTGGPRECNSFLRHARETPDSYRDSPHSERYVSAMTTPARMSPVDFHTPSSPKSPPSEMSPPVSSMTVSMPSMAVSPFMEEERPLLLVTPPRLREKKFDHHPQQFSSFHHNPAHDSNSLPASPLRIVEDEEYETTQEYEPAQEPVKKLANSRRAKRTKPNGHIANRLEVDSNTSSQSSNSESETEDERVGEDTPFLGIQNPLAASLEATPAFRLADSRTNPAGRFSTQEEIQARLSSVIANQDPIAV
The subject of assay [7] is Neuregulin-1 EGF-like domain. As to the kind of experiment: binders of neuregulin-1 EGF-like domain, primary screen, biochemical, small-molecule microarray, 635 nm fluorescence (AID 1081).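 Note: binding of the protein to compounds printed on small-molecule microarray slides.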 The conditions noted are these: small-molecule microarray binding, higher = more signal.
The nature of assay [8]: FRG1 promoter luciferase signal modulators, primary screen, FRG1 inhibition for FSHD, cell-based, C2C12 myotubes, firefly/Renilla luciferase, luminescence (AID 1084). Particulars: higher = more signal, called active from +8 up or from −8 down.
Assay [9] in a line: binders of probe aFST on microarray, primary screen, stem cell growth factor project, biochemical, small-molecule microarray, fluorescence 635/667 (AID 1086).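 Note: score merges 667 nm fluorescence with signal-to-noise of each printed compound spot.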 Particulars: higher = more signal.
Assay [10] is described as follows: binders of probe aHhip on microarray, primary screen, stem cell growth factor project, biochemical, small-molecule microarray, fluorescence 635/667 (AID 1087).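 Note: score merges spot fluorescence at 667nm with spot signal to noise ratio.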 The conditions noted are these: higher = more signal.
Assay [11] has as its system PRMT1 (protein arginine N-methyltransferase 1). In words: PRMT1 binders on small-molecule microarrays, primary screen, biochemical, small-molecule microarray, 635 nm fluorescence (AID 1088).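 Note: binding of Prmt1 protein to compounds spotted on small-molecule microarray slides.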 The conditions noted are these: small-molecule microarray binding, higher = more signal.
The nature of assay [12]: yeast growth modulation, basal conditions, primary screen, YJM789 clinical isolate, OD600, 24 h (AID 1089).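 Note: growth of clinical yeast isolate S. cerevisiae YJM 789 seeded 1000 cells per well; test concentration not given here.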 The conditions noted are these: S. cerevisiae YJM789 growth, higher = more signal, called active from +8 up or from −8 down.
A short description of assay [13]: fission yeast growth modulation, primary screen, strain 972, OD600, 24 h, no modulator (AID 1090).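 Note: basal condition with compound alone and no growth modifier present; test concentration not given here.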 Particulars: S. pombe 972 growth, higher = more signal, called active from +8 up or from −8 down.
A short description of assay [14]: S. cerevisiae growth modulation with rapamycin, primary screen, strain BY4716, OD600, 96 h (AID 1091). Note: test concentration not given here. Particulars: higher = more signal, called active from +8 up or from −8 down.
For assay [15], the target named is Torsin-1A-interacting protein 2 (Homo sapiens) (UniProt Q8NFQ8). In words: LULL1 binders on small-molecule microarray, primary screen, cell lysate, human LULL1 lysate, 635/667 nm fluorescence (AID 1092).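 Note: probe is lysate of COS7 cells overexpressing human LULL1; score merges per-feature 667 nm fluorescence with signal-to-noise.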 Particulars: hLULL1 lysate binding, 635 nm fluorescence, higher = more signal.
Torsin-1A-interacting protein 2 (Homo sapiens), sequence (Q8NFQ8 whole entry, looked up): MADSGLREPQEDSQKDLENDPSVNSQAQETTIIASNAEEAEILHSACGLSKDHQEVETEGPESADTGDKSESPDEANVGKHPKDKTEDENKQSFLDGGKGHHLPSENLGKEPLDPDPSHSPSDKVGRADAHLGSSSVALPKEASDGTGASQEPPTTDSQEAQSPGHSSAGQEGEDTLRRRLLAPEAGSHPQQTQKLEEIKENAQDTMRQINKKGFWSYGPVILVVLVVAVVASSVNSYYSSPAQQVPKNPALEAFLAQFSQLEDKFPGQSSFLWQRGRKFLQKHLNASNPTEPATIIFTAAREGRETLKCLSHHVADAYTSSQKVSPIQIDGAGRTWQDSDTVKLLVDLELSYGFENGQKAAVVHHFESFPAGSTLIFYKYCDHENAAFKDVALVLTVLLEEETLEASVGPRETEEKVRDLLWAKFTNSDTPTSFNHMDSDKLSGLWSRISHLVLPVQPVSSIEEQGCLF
Assay [16] in a line: E. coli growth modulation, two-sided OD650, primary screen, E. coli filamentation project, strain DRC41, 24 h (AID 1093).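 Note: MC1000 strain lacking acrAB efflux and sulA so SOS filamentation is blocked; test concentration not given here.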 The conditions noted are these: OD650, 24 h, higher = more signal, called active from +8 up or from −8 down.
A short description of assay [17]: small-molecule microarray binders of probe aLefty2, primary screen, biochemical, biotinylated probe, 635/667 nm fluorescence (AID 1094).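 Note: score merges spot fluorescence near 667 nm with spot signal-to-noise ratio.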 Particulars: higher = more signal.
In assay [18] the test system is Noggin (protein binding on small-molecule microarray). In words: Noggin binders on small-molecule microarray, primary screen, biochemical, 635/667 nm fluorescence (AID 1095).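 Note: score merges 667 nm feature fluorescence with signal to noise over triplicate slides.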 The conditions noted are these: 635 nm fluorescence, higher = more signal.
Assay [19] concerns the target Neurogenic locus notch homolog protein 3 (Homo sapiens) (UniProt Q9UM47). As to the kind of experiment: NOTCH3 binders on small-molecule microarray, primary screen, biochemical, 635/667 nm fluorescence (AID 1096). Particulars: NOTCH3 binding, 635 nm fluorescence, higher = more signal.
The nature of assay [20]: small-molecule microarray binders of probe aEGFR, primary screen, biochemical, biotinylated probe, 635/667 nm fluorescence (AID 1097).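 Note: probe is a biotinylated anti-EGFR antibody binding compounds printed on slides; score combines fluorescence near 667 nm and signal to noise of each spot.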 The conditions noted are these: higher = more signal.

Active and inactive are the calls of the source.

Neurogenic locus notch homolog protein 3 (Homo sapiens), sequence (Q9UM47 whole entry, looked up): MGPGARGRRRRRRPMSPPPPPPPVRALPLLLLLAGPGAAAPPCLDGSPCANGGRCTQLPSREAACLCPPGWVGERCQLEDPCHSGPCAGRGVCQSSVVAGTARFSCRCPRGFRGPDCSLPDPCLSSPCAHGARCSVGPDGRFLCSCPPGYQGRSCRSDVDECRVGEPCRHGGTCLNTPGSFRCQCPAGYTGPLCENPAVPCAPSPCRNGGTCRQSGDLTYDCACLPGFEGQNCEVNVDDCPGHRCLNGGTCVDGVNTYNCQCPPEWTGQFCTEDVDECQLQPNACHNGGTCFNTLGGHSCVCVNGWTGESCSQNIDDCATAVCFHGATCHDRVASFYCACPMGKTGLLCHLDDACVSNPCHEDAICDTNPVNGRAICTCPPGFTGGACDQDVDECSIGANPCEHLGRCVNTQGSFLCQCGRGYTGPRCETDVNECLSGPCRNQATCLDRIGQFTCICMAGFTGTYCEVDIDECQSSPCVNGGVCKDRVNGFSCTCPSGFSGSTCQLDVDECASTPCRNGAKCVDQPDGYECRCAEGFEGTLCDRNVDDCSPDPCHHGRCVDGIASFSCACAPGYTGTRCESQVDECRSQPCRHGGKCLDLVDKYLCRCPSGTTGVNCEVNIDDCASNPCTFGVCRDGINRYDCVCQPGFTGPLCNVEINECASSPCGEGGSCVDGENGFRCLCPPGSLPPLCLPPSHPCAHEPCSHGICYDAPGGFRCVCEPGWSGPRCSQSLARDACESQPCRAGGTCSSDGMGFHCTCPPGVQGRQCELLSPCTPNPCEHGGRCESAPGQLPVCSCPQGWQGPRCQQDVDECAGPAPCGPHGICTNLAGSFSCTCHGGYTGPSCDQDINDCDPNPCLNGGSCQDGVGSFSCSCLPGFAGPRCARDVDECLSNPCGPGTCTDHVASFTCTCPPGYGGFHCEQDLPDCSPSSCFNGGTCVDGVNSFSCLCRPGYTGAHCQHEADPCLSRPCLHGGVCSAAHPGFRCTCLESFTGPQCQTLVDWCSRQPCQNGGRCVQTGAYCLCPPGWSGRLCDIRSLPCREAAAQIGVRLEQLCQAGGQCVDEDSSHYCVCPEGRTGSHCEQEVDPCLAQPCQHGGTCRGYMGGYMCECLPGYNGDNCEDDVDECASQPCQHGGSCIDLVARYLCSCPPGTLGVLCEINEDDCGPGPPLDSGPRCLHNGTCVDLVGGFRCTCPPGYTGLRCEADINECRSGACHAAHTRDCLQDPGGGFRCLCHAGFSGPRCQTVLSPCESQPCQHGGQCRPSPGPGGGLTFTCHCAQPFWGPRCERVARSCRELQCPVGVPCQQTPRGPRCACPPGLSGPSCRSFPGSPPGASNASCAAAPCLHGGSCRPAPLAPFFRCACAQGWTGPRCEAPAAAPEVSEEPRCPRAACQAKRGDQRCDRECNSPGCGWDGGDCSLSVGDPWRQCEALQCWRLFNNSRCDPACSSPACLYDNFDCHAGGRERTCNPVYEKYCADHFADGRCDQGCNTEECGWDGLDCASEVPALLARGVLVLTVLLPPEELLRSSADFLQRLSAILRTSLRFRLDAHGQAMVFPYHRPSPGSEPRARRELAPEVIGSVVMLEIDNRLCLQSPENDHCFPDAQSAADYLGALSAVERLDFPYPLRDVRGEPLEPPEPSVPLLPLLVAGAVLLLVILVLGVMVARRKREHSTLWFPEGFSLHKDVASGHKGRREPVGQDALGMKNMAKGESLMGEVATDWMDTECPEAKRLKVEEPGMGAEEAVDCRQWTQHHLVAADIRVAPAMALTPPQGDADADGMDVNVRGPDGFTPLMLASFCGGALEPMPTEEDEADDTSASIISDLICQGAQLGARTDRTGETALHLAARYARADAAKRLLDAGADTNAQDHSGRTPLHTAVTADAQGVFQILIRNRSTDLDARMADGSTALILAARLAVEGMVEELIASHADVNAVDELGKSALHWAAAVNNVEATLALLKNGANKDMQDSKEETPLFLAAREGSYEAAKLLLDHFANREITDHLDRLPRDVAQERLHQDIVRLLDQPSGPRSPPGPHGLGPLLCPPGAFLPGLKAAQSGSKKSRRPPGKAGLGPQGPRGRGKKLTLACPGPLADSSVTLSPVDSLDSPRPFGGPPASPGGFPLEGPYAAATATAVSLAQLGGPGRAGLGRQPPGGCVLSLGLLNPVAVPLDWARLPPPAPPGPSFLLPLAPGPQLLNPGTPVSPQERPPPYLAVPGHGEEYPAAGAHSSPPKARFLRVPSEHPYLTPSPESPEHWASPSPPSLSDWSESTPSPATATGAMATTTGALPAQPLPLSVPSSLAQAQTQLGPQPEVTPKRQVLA

In the case of `CN(C)CCCNC(=O)[C@@]1(Cc2ccccc2I)c2ccccc2C(=O)N(Cc2ccccc2Cl)[C@H]1c1ccc(CO)cc1`, the composite z-score was 1.17 in [1]; -0.576 in assay [2]; 0.0516 in [3]; 0.617 in [4]; 0.0497 in assay [5]; 1.47 in assay [6]. Besides, the composite z-score in assay [7] was 1.25; in assay [9] it was 0.294; in assay [10], -0.181; in [11] it was 0.9; in [15], 2.78; in [17], 0.222. Also, the composite z-score in assay [18] was -0.819; in [19] it was -0.063; in assay [20], 0.147. Also, the z-score in assay [8] is -2.07 (inactive); in assay [12], -0.531 (inactive); in assay [13], -19.8 (active); in assay [14] it was -2.99 (inactive); in [16], -1.7 (inactive).
Turning to `O=C(N1CCOCC1)[C@@]1(CCS(=O)(=O)c2ccccc2)COC(c2ccc(OCCCO)cc2)=N1`, the composite z-score in assay [1] was 0.229; in assay [2] it was 0.281; in [3] it was -0.0348; in assay [4], 0.797; in assay [5] it was -0.194; in assay [6] it was 0.929. Moreover, the composite z-score in assay [7] is 0.942; in [9] it was 0.54; in assay [10], 0.041; in assay [11], 0.988; in assay [15], 3.18; in assay [17], -0.139. The composite z-score is 0.0307 in [18], 0.0961 in [19] and -0.174 in [20]. For the same molecule, the z-score was -1.85 (inactive) in [8]; 0.0962 (inactive) in [12]; 0.365 (inactive) in assay [13]; -0.408 (inactive) in assay [14]; 1.01 (inactive) in [16].
For `O=C1OCC=C[C@H]2OC34C=CCN(CCN5CCOCC5)C(=O)[C@H]3N(CCCCCO)C(=O)[C@@H]4[C@@H]12` (stereo not given in full), the composite z-score is -0.099 in [1]; 0.298 in [2]; -0.128 in assay [3]; -0.191 in [4]; 0.0385 in assay [5]; -0.0529 in assay [6]. For the same molecule, the composite z-score is 1.43 in assay [7]; -0.452 in [9]; -0.236 in assay [10]; -0.0623 in [11]; 2.22 in assay [15]; -0.0282 in [17]. Also, the results for the composite z-score in [18], in assay [19] and in assay [20] were 0.0316, -0.255 and -0.0831, respectively. The z-score in assay [8] was 0.401 (inactive); in [12], -1 (inactive); in assay [13], -0.586 (inactive); in [14] it was -0.406 (inactive); in assay [16], -0.0128 (inactive).
Consider `CCCN1C(=O)[C@@H]2Cc3c([nH]c4ccccc34)[C@@H](c3cccc(O)c3)N2C1=O`, for which the composite z-score was -0.588 in assay [1]; 0.247 in assay [2]; -0.113 in [3]; 0.428 in assay [4]; 0.59 in assay [5]; 0.263 in assay [6]. In addition, the composite z-score in assay [7] is 0.12; in assay [9], -0.0001; in assay [10], -0.0994; in [11], 0.213; in assay [15] it was 0.379; in assay [17] it was -0.0823. The composite z-score in assay [18] was 0.287; in assay [19], 0.423; in assay [20] it was -0.0424. The z-score in assay [8] is 0.85 (inactive); in [12], -0.521 (inactive); in [13], -0.132 (inactive); in assay [14] it was 0.385 (inactive); in assay [16], 0.317 (inactive).
On to `CCOC(=O)C[C@H]1[C@H](OC(=O)c2cc3ccccc3oc2=O)[C@@H](NC(=O)c2ccc3ccccc3n2)c2cc(OCCCO)ccc2N1C(=O)c1ccc2ccccc2n1`, for which the composite z-score in assay [1] is 1.37; in assay [2] it was 0.14; in assay [3] it was -0.0342; in assay [4] it was 0.936; in [5], 0.114; in [6], -0.0114. Moreover, the composite z-score in [7] was 1.06; in [9], 0.787; in assay [10], 0.177; in assay [11], 0.295; in assay [15], 0.648; in assay [17], -0.0773. Besides, the composite z-score in [18] worked out at 1.03; in assay [19], 1.12; in [20] it was 0.183. In addition, the z-score was -0.21 (inactive) in assay [8]; -0.157 (inactive) in assay [12]; 0.291 (inactive) in assay [13]; -0.273 (inactive) in [14]; 1.5 (inactive) in assay [16].
